Source: PubChem BioAssay AID504333 (National Center for Advancing Translational Sciences (NCATS), 2011)
Out of some 360,000 compounds screened, about 16,000 (4.4%) were called active. About 9% were inconclusive and are not listed. The call rests on the fitted dose curve; in most records, active means well fitted inhibition curve with a large enough effect; inconclusive means small, poorly fitted or top-dose-only effect; inactive means no such curve, though single readings can be large or run the other way. Many of the other results were omitted from the sample, so actives are more common in it than they were.

molecular target: Bromodomain adjacent to zinc finger domain protein 2B (Homo sapiens) (UniProt Q9UIF8); assay: qHTS Assay for Inhibitors of BAZ2B; details: AlphaScreen BAZ2B-H3K14Ac peptide displacement; series mostly up to 114 µM; activity change, negative = inhibition: at the top concentration; further: nearly all actives have a fitted effect of over 60% in size
Sequence (Q9UIF8 whole entry, looked up, the tested form may be a part): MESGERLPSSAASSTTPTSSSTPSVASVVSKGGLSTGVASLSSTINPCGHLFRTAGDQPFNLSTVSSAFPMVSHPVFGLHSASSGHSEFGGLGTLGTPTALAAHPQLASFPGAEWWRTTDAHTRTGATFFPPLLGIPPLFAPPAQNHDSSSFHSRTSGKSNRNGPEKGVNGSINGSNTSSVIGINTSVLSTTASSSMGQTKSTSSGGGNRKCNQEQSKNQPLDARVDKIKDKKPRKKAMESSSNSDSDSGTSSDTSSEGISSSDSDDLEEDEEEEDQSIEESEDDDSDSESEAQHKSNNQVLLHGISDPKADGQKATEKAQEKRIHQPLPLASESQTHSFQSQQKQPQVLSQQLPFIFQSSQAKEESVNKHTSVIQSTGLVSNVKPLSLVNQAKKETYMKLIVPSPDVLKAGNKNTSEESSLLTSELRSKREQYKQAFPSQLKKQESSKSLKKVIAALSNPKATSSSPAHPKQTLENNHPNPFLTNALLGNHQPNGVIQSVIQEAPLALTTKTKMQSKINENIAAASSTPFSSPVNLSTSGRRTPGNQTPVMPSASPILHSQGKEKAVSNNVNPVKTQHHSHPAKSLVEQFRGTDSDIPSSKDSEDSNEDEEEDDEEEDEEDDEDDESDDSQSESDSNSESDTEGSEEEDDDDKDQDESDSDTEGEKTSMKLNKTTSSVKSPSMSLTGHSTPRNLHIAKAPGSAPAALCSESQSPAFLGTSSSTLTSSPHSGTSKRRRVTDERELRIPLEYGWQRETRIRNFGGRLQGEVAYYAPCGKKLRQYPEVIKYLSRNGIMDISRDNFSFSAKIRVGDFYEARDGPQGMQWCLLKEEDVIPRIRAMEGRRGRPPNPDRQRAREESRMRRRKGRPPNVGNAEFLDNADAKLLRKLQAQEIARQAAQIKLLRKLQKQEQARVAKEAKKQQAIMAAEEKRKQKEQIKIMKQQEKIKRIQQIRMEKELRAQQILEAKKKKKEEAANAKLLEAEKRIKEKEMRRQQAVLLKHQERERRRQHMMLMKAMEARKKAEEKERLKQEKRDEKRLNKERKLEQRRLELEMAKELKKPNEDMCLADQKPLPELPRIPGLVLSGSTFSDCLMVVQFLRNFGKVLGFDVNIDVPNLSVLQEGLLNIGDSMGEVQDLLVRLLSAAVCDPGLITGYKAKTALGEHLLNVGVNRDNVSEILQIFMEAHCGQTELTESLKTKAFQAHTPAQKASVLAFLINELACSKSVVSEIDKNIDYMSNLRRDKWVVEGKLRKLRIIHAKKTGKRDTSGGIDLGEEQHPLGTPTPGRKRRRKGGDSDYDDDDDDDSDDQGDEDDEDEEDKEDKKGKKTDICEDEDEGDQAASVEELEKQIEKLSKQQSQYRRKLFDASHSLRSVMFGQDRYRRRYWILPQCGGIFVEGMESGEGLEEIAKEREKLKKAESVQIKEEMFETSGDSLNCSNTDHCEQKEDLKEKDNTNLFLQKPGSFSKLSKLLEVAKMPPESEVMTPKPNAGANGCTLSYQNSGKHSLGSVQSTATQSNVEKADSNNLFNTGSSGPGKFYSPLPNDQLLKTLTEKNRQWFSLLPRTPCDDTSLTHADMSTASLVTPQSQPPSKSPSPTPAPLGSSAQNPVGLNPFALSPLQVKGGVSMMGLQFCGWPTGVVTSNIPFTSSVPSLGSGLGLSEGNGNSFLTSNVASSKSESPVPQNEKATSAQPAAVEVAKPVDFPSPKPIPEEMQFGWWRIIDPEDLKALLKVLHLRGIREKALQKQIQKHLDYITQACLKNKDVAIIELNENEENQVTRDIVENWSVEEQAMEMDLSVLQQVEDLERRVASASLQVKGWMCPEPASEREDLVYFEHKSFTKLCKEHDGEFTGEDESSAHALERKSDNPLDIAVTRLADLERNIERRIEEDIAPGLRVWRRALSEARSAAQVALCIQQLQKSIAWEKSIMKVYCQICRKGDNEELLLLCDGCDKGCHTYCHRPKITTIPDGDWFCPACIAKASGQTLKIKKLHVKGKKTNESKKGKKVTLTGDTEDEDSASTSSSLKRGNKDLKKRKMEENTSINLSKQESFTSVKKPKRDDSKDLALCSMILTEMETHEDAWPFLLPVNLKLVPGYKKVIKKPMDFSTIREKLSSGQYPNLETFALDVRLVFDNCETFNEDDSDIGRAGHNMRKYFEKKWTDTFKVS
How it was run: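 Compounds, titrated to a top concentration of 110 uM, were incubated 30 min at room temperature with preformed BAZ2B/acetyl-K14 H3 peptide complex (50 nM each). Proximity signal was measured by AlphaScreen after 20 min with beads.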
On the % scale 0 is the no-effect control and ±100 the full control effect; potency means the concentration at half of the fitted maximal effect.

Question: How did the “activity change, negative = inhibition” value turn out when CCOc1ccc(C(=O)Nc2nccs2)cc1[N+](=O)[O-] was run?
Answer: 6.29% (inactive)

Question: O=C(Cc1cccs1)Nc1nnc(SCc2ccc(F)cc2)s1 was tested. Which “activity change, negative = inhibition” value did it give?
Answer: 12.2% (inactive)

Question: Cc1ccc(Cl)cc1NC(=O)CSc1nc2ccccc2nc1Cc1ccccc1 was tested. Which “activity change, negative = inhibition” value did it give?
Answer: 3.46% (inactive)

Question: For COc1ccc(Nc2ncc(F)c(N3CCOCC3)n2)cc1, which “activity change, negative = inhibition” value is on record?
Answer: -27% (inactive)

Question: O=C1CCCC(O)=C1N=Nc1ccc2ncsc2c1 was tested. Which Potency did it give?
Answer: 50.1 µM (active)

Question: For Cc1nn(-c2nc(-c3ccccc3)cc(C(F)(F)F)n2)c(C)c1Cl, which “activity change, negative = inhibition” value is on record?
Answer: 47% (inactive)

Question: How did the “activity change, negative = inhibition” value turn out when CCNCCC(=O)N1c2ccccc2Sc2ccc(NC(=O)OCC)cc21 was run?
Answer: 6.36% (inactive)

Question: For Cc1ccc(NC(=O)Nc2ccccc2)c(Br)c1, which “activity change, negative = inhibition” value is on record?
Answer: -9.4% (inactive)

Question: For COc1ccc2oc(=O)cc(CN3CCOCC3)c2c1, which “activity change, negative = inhibition” value is on record?
Answer: 7.09% (inactive)

Question: With COc1ccc(-c2noc(CCC(=O)N(C)c3ccccc3C)n2)cc1 as the compound, how does the “activity change, negative = inhibition” value read?
Answer: 6.51% (inactive)

Question: With COc1cccc(NC(=O)c2ccc3nc(CCc4ccccc4)oc3c2)c1 as the compound, how does the “activity change, negative = inhibition” value read?
Answer: 0.792% (inactive)

Question: With Cc1ccc(C2CCN(C(=O)c3cnn(-c4ccccc4Cl)c3C3CCN(C(=O)OC(C)(C)C)CC3)C2)cc1 (stereo unspecified) as the compound, how does the “activity change, negative = inhibition” value read?
Answer: -17.9% [at 57.1 µM] (inactive)

Question: With Cc1c(CCC(=O)O)c(=O)oc2cc(OCc3ccc(Br)cc3)ccc12 as the compound, how does the “activity change, negative = inhibition” value read?
Answer: -16.1% (inactive)

Question: CCOc1ccc2[nH]c(C(=O)N/N=C/c3cccc(OC)c3OC)cc2c1 was tested. Which “activity change, negative = inhibition” value did it give?
Answer: -3.47% (inactive)

Question: C[N+]1(CCNC(=O)/C=N/O)CCCCC1 was tested. Which Potency did it give?
Answer: 79.4 µM (active)

Question: How did the “activity change, negative = inhibition” value turn out when CCC1=NN2C(=N)/C(=C/c3cc(C)n(-c4ccccc4)c3C)C(=O)N=C2S1 was run?
Answer: -9.65% (inactive)

Question: Which Potency does the source give for Cc1cc(Cl)ccc1OCC(=O)N(Cc1ccc(N(C)C)cc1)C1CCS(=O)(=O)C1 (stereo unspecified) here?
Answer: 35.5 µM (active)

Question: How did the “activity change, negative = inhibition” value turn out when CCC(=O)N1CCc2cc(CNC(=O)Nc3ccccc3Cl)ccc21 was run?
Answer: -7.45% (inactive)

Question: For COc1ccc(C)cc1-n1c(-c2ccc(C)cc2)cc2c1CC(C)(C)CC2=O, which “activity change, negative = inhibition” value is on record?
Answer: -31.9% (inactive)

Question: With COc1ccc(C(=O)Nc2ccccc2C(=O)N2CCN(c3ccccc3)CC2)cc1 as the compound, how does the “activity change, negative = inhibition” value read?
Answer: -20.7% (inactive)

Question: O=C(O)C1CCN(c2ccc([N+](=O)[O-])cc2[N+](=O)[O-])CC1 was tested. Which Potency did it give?
Answer: 56.2 µM (active)

Question: For COc1ccc(CCNC(=O)CCCCn2c(=O)c3ccccc3n(Cc3ccccc3)c2=O)cc1OC, which “activity change, negative = inhibition” value is on record?
Answer: 0.11% (inactive)

Question: How did the Potency turn out when COc1ccc(Cc2nnc(N/N=C/c3ccccc3O)[nH]c2=O)cc1OC was run?
Answer: 6.31 µM (active)

Question: How did the Potency turn out when Cc1cccc2nc(-c3ccc(Cl)s3)c(Nc3ccc4c(c3)OCCO4)n12 was run?
Answer: 12.6 µM (active)

Question: How did the “activity change, negative = inhibition” value turn out when COc1ccc(CCNC(=O)c2ccc3c(c2)sc2nc(-c4ccc(C)cc4)cn23)cc1OC was run?
Answer: -0.933% (inactive)

Question: With COc1cc(Cl)c(NC(=O)CC(C)S(=O)(=O)c2cc3c(cc2C)NC(=O)CO3)c(OC)c1 (stereo unspecified) as the compound, how does the “activity change, negative = inhibition” value read?
Answer: -12.4% (inactive)

Question: With CC1CCN(S(=O)(=O)c2ccc3c(ccn3CCC(=O)NCc3ccc(N(C)C)cc3)c2)CC1 as the compound, how does the Potency read?
Answer: 28.2 µM (active)

Question: For O=c1[nH]n2c(-c3ccccc3)nc(O)c2c2ccccc12, which “activity change, negative = inhibition” value is on record?
Answer: -1.83% (inactive)

Question: For COc1ccccc1N1CCN(C(=O)c2c(-c3c(Cl)cccc3Cl)noc2C)CC1, which “activity change, negative = inhibition” value is on record?
Answer: 2.05% (inactive)

Question: COc1ccc(OC)c(CCNC(=O)c2nn(C)c3c2CS(=O)(=O)c2ccccc2-3)c1 was tested. Which “activity change, negative = inhibition” value did it give?
Answer: -27.6% (inactive)

Question: With Cc1ccc(-c2nnc(Nc3cccc(Br)c3)c3ccccc23)cc1S(=O)(=O)NCC1CCCO1 (stereo unspecified) as the compound, how does the “activity change, negative = inhibition” value read?
Answer: -2.37% (inactive)

Question: With CC(=O)c1sc(N2C(=O)c3oc4ccccc4c(=O)c3C2c2ccc(C)cc2)nc1C (stereo unspecified) as the compound, how does the “activity change, negative = inhibition” value read?
Answer: 0.549% (inactive)

Question: Which “activity change, negative = inhibition” value does the source give for COc1ccc(-c2nnc3n2CCCCC3)cc1 here?
Answer: 0.531% (inactive)

Question: How did the “activity change, negative = inhibition” value turn out when Cc1cc(NC(=O)C2CCC(CNS(=O)(=O)c3ccc(Br)s3)CC2)ccc1Br (stereo unspecified) was run?
Answer: 0.805% (inactive)

Question: With Cc1ccc(Cl)cc1NC(=O)CCS(=O)(=O)c1ccc(Br)s1 as the compound, how does the “activity change, negative = inhibition” value read?
Answer: -11.7% (inactive)

Question: With CCN(CC)c1ccc(/C=N/NC(=O)c2cnccn2)c(O)c1 as the compound, how does the “activity change, negative = inhibition” value read?
Answer: -7.91% (inactive)

Question: With Cc1cc(F)ccc1NC(=S)NCCc1ccccc1 as the compound, how does the “activity change, negative = inhibition” value read?
Answer: -10.7% (inactive)

Question: For Cc1ccc(-n2nc(C)c(C(=O)O)c2-n2cccc2)cc1, which Potency is on record?
Answer: 50.1 µM (active)

Question: With O=C(NCCCn1ccnc1)c1cc(-c2ccccc2)on1 as the compound, how does the “activity change, negative = inhibition” value read?
Answer: -27.5% (inactive)

Question: Which “activity change, negative = inhibition” value does the source give for Cc1ccc(NC(=O)c2cc3ccccc3o2)cc1 here?
Answer: -1.9% (inactive)

Question: With CNc1ccc(-c2nc(-c3ccccc3C)no2)cc1[N+](=O)[O-] as the compound, how does the “activity change, negative = inhibition” value read?
Answer: -24.4% (inactive)

Question: COc1cccc(N2C(=O)C3CCCN3C2c2ccc(F)cc2)c1 (stereo unspecified) was tested. Which “activity change, negative = inhibition” value did it give?
Answer: 3.79% (inactive)

Question: Which “activity change, negative = inhibition” value does the source give for O=c1cc(Cn2nnc(-c3ccc(Cl)cc3)n2)nc2sccn12 here?
Answer: 13.1% (inactive)

Question: S=C(c1ccc(-c2ccccc2)o1)N1CCCCC1 was tested. Which Potency did it give?
Answer: 35.5 µM (active)

Question: Which “activity change, negative = inhibition” value does the source give for Cc1ccc(COC(=O)CN2C(=O)NC3(CCCC3)C2=O)cc1 here?
Answer: 10.3% (inactive)

Question: Which “activity change, negative = inhibition” value does the source give for Cc1ccc(NC(=O)c2cc3cc(C)ccc3n2C)cc1 here?
Answer: -7.6% (inactive)

Question: Which Potency does the source give for Cc1ccc(Oc2ccc(N)cc2)cc1 here?
Answer: 31.6 µM (active)

Question: CCN(C(=O)c1sc2cc(OC)ccc2c1Cl)c1ccccc1 was tested. Which “activity change, negative = inhibition” value did it give?
Answer: 31% (inactive)

Question: CN1C2CCC1/C(=C\c1ccccc1Cl)C(=O)/C2=C\c1ccccc1Cl was tested. Which Potency did it give?
Answer: 39.8 µM (active)

Question: Which Potency does the source give for O=c1nc2s/c(=C\c3ccco3)c(=O)n2nc1Cc1ccccc1 here?
Answer: 50.1 µM (active)

Question: With O=C(COC(=O)c1ccco1)NCc1ccc(Cl)cc1 as the compound, how does the “activity change, negative = inhibition” value read?
Answer: -1.66% (inactive)

Question: For Cc1nn(C)c2c1c(C(F)(F)F)cc(=O)n2C(C)C(=O)NCc1ccc(Cl)cc1 (stereo unspecified), which “activity change, negative = inhibition” value is on record?
Answer: -3.38% (inactive)

Question: With CCC(C)c1ccc2oc(-c3ccc(NC(=O)c4cc5ccccc5o4)cc3)nc2c1 (stereo unspecified) as the compound, how does the “activity change, negative = inhibition” value read?
Answer: -1.68% (inactive)

Question: For O=C(Nc1ccc2nc(SCC(=O)N3CCc4ccccc43)sc2c1)c1ccccc1F, which “activity change, negative = inhibition” value is on record?
Answer: 13.1% (inactive)

Question: How did the “activity change, negative = inhibition” value turn out when Cc1nn(-c2ccccc2)c2c1C(c1cccc([N+](=O)[O-])c1)N(c1ccccc1)C(=O)N2 (stereo unspecified) was run?
Answer: -0.212% (inactive)

Question: How did the “activity change, negative = inhibition” value turn out when COc1ccc(Br)cc1CNC(=O)c1cc(=O)[nH]c2ccc(S(=O)(=O)N3CCCC3)cc12 was run?
Answer: 0.679% (inactive)

Question: Which “activity change, negative = inhibition” value does the source give for O=C(C1CC1)N1CCc2cc(Br)cc(S(=O)(=O)N3CCN(c4ccccc4F)CC3)c21 here?
Answer: -3.75% (inactive)

Question: How did the “activity change, negative = inhibition” value turn out when Cc1ccc(-n2[nH]c(C)c(/C=N/N3C(=O)c4cccc5cccc(c45)C3=O)c2=O)cc1 was run?
Answer: 1.55% (inactive)

Question: How did the “activity change, negative = inhibition” value turn out when CCN1CCc2nc3sc(C(=O)Nc4ccccc4OC(F)(F)F)c(N)c3cc2C1 was run?
Answer: -35% (inactive)

Question: Oc1c(C(c2ccccc2Cl)N2CCOCC2)sc2nc(-c3ccco3)nn12 (stereo unspecified) was tested. Which “activity change, negative = inhibition” value did it give?
Answer: -33.3% (inactive)

Question: How did the “activity change, negative = inhibition” value turn out when CCOc1cc(C(=O)NCCc2csc3nc(-c4ccc(C)cc4)nn23)cc(OCC)c1OCC was run?
Answer: 1.07% (inactive)

Question: How did the “activity change, negative = inhibition” value turn out when COc1ccc(-c2csc(-c3c(N)c(C(=O)c4ccc(OC)c(OC)c4)n4ccccc34)n2)cc1 was run?
Answer: 1.95% (inactive)

Question: With CC(=O)N1CCc2cc(Br)cc(S(=O)(=O)CCC(=O)NCCc3ccc(Cl)cc3)c21 as the compound, how does the “activity change, negative = inhibition” value read?
Answer: 0.132% (inactive)

Question: For COc1cc(OC)c(NC(=O)c2cnc(N3CCCC3)nc2C)cc1Cl, which “activity change, negative = inhibition” value is on record?
Answer: -6.13% (inactive)

Question: COc1ccc(-c2nnc(SCC(=O)Nc3ccc(C(C)C)cc3)nc2-c2ccc(OC)c(OC)c2)cc1OC was tested. Which “activity change, negative = inhibition” value did it give?
Answer: -2.33% (inactive)

Question: How did the “activity change, negative = inhibition” value turn out when Cc1cccc(C)c1Nc1c(-c2ccccc2O)nc2ncccn12 was run?
Answer: -2.78% (inactive)
